Active and inactive are the calls of the source. Rule for the calls: active = hit-call score of the fitted dose curve at least 0.9, where 1 is the maximum; inactive = score below 0.9.
Key:
[1] = molecular target: Bile acid receptor (Homo sapiens) (UniProt Q96RI1); test: ATG_IR1_CIS: Attagene CIS-FACTORIAL HepG2 Assay for human Nuclear Receptor Subfamily 1 Group H Member 4 (NR1H4), IR1 submotif (AID 2282946); details: IR1 reporter transcription, actives raise or lower the signal
Summary of the method: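 HepG2 cells transiently transfected with multiplexed cis-element reporter units read endogenous transcription factor activity. After 24 h compound exposure, reporter mRNA was quantified by RT-PCR, fluorescent labelling, HpaI digestion and capillary electrophoresis; bidirectional fitting versus DMSO baseline.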

[2] = ATG_GRE_CIS: Attagene CIS-FACTORIAL HepG2 Assay for human Glucocorticoid Response Elements (GRE) (AID 2282947); details: HepG2 GRE cis-reporter, Attagene multiplex mRNA; actives raise or lower the signal
Summary of the method: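 Multiplexed cis-reporter mRNA induction, HepG2, 24 h post-dose. RT-PCR, FAM-labelled, HpaI-digested amplicons by CE. Bidirectional fit vs DMSO.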

[3] = ATG_M_32_CIS: Attagene CIS-FACTORIAL HepG2 Assay for M32 Transcription Factor (Internal Marker) (AID 2282949); details: HepG2 Attagene cis-factorial M32 reporter, mRNA; actives raise or lower the signal;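 note: background control marker of the multiplexed CIS panel rather than a real target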
Summary of the method: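 Using DMSO as baseline, bidirectional curve fits were applied to reporter mRNA signals. These came from transiently transfected HepG2 cells exposed for 24 h, with RNA analysed by RT-PCR, FAM primer extension, HpaI digestion and CE.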

[4] = ATG_M_06_CIS: Attagene CIS-FACTORIAL HepG2 Assay for M06 Transcription Factor (Internal Marker) (AID 2282950); details: HepG2 Attagene CIS-FACTORIAL M06 internal marker reporter; actives raise or lower the signal
Summary of the method: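 One of many multiplexed endpoints: HepG2 reporter mRNA after 24 h dosing, detected by RT-PCR and capillary electrophoresis fluorescence; gain or loss of signal analysed against DMSO.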

[5] = molecular target: Hypoxia-inducible factor 1-alpha (Homo sapiens) (UniProt Q16665); test: ATG_HIF1a_CIS: Attagene CIS-FACTORIAL HepG2 Assay for human Hypoxia Inducible Factor 1 (HIF1A) (AID 2282951); details: HepG2 Attagene cis-factorial HIF1a reporter transcription; actives raise or lower the signal
Summary of the method: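 HepG2 cells transiently transfected with multiple cis-regulated reporter transcription units measure endogenous transcription factor activity. After 24 h exposure, reporter mRNA is quantified by RT-PCR with 6-FAM labelling, HpaI digestion and capillary electrophoresis. Bidirectional fitting against DMSO.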

[6] = molecular target: Hepatocyte nuclear factor 6 (Homo sapiens) (UniProt Q9UBC0); test: ATG_HNF6_CIS: Attagene CIS-FACTORIAL HepG2 Assay for human Hepatocyte Nuclear Factor 6 (HNF6) (AID 2282952); details: HepG2 Attagene cis-factorial HNF6 reporter transcription; actives raise or lower the signal
Summary of the method: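 Readout: fluorescent reporter-transcript fragments resolved by capillary electrophoresis after RT-PCR, reflecting endogenous factor activity in transfected HepG2. Exposure 24 h. Gain or loss of signal fitted bidirectionally against DMSO.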

[7] = molecular target: Heat shock factor protein 1 (Homo sapiens) (UniProt Q00613); test: ATG_HSE_CIS: Attagene CIS-FACTORIAL HepG2 Assay for human Heat Shock Transcription Factor 1 (HSE) (AID 2282953); details: HepG2 HSE cis-reporter, Attagene RNA transcription; actives raise or lower the signal
Summary of the method: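 Using HepG2 with transfected cis-driven reporter constructs, compound effects on endogenous factor activity are scored as reporter mRNA change at 24 h. Detection: RT-PCR, HpaI digestion, capillary electrophoresis; bidirectional fitting to DMSO.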

[8] = ATG_MRE_CIS: Attagene CIS-FACTORIAL HepG2 Assay for human Metal Responsive Element (MRE) (AID 2282954); details: HepG2 MRE cis-reporter transcription, Attagene multiplex; actives raise or lower the signal
Summary of the method: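 Multiplexed cis-reporter assay in human HepG2 liver cells, 24 h incubation with test chemical. Reporter transcripts measured by RT-PCR and capillary electrophoresis; values from bidirectional curve fitting versus DMSO.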

[9] = ATG_PBREM_CIS: Attagene CIS-FACTORIAL HepG2 Assay for human Phenobarbital-responsive Enhancer Module (PBREM) (AID 2282955); details: HepG2 PBREM cis-reporter, Attagene multiplexed transcription; actives raise or lower the signal
Summary of the method: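 HepG2 cells transiently transfected with multiple cis-regulated reporter units measure endogenous transcription factor activity; 24 h compound exposure. Reporter mRNA quantified by RT-PCR, fluorescent labelling, HpaI digestion and capillary electrophoresis; bidirectional fit versus DMSO.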

[10] = ATG_ISRE_CIS: Attagene CIS-FACTORIAL HepG2 Assay for human Interferon Regulatory Factor 1 (IRF1) binding to an Interferon-Stimulated Response Element (ISRE) (AID 2282948); details: HepG2 ISRE cis-reporter (Attagene), mRNA transcription readout; actives raise or lower the signal
Summary of the method: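 Read-out: fluorescent RT-PCR products resolved by capillary electrophoresis, reporting endogenous transcription factor activity via ISRE-driven reporter mRNA in transfected HepG2 cells dosed for 24 h; gain or loss fitted relative to DMSO.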

Measured: AC50

Sequence of Hypoxia-inducible factor 1-alpha (Homo sapiens) (Q16665 whole entry, looked up): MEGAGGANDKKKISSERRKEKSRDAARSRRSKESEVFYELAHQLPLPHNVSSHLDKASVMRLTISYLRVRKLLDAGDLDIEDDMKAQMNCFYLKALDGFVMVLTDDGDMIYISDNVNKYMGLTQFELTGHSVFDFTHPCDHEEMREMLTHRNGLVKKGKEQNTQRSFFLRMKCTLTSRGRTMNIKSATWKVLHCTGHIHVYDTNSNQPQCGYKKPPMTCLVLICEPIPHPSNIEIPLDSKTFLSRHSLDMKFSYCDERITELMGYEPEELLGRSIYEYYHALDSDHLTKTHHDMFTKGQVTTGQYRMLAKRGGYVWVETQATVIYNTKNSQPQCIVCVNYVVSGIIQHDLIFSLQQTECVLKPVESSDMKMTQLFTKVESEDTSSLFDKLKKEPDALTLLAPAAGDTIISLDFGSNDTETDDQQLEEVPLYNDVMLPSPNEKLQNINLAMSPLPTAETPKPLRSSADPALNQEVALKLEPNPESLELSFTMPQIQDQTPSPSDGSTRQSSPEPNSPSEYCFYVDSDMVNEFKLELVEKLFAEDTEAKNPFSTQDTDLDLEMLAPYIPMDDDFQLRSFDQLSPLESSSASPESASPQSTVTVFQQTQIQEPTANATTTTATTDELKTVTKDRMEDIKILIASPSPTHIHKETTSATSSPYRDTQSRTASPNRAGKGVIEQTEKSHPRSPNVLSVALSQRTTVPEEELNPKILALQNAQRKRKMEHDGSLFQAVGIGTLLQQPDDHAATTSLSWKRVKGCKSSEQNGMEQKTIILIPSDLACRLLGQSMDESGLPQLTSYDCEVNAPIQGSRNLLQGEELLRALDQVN
Sequence of Bile acid receptor (Homo sapiens) (Q96RI1 whole entry, looked up): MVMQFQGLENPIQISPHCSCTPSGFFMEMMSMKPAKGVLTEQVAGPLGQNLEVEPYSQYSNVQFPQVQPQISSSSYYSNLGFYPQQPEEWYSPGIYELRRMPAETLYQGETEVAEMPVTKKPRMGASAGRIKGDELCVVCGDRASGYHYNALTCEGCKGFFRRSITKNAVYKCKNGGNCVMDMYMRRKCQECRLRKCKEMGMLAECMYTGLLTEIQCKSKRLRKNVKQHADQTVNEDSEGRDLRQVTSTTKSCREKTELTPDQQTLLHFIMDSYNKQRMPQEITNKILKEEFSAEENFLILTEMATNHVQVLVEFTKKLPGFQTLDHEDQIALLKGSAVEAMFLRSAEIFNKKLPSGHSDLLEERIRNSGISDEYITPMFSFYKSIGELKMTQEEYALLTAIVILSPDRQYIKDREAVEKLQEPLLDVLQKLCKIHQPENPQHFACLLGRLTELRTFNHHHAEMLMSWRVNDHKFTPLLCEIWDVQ
Sequence of Heat shock factor protein 1 (Homo sapiens) (Q00613 whole entry, looked up): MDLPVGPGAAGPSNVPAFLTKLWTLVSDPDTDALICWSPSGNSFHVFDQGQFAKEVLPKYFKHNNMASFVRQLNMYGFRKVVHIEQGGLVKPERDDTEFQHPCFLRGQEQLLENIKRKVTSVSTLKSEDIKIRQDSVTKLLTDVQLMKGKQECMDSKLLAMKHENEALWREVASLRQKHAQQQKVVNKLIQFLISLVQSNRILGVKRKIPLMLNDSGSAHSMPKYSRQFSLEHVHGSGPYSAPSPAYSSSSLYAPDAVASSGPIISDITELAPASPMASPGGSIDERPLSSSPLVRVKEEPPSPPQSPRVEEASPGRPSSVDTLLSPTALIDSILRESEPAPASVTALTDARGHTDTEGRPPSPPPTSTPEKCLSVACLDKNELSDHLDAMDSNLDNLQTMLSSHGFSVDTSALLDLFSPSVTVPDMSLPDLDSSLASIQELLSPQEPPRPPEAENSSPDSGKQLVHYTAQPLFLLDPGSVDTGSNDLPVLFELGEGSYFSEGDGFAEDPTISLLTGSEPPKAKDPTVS
Sequence of Hepatocyte nuclear factor 6 (Homo sapiens) (Q9UBC0 whole entry, looked up, the tested form may be a part): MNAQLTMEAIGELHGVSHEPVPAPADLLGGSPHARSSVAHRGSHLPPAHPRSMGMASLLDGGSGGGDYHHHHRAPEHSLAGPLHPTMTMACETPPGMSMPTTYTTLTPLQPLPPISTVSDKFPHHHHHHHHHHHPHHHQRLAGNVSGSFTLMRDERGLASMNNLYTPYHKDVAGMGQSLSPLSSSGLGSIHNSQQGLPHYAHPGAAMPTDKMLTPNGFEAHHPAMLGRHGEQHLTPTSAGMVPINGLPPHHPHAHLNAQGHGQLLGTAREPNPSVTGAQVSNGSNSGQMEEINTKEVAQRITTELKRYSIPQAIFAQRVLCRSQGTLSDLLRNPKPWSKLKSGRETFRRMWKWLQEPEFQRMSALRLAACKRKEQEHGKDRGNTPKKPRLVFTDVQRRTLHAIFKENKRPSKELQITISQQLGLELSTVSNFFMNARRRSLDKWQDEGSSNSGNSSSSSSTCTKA

CCCCCCCCN1CCCC1=O
active: [5] 147 µM
inactive: [1] | [2] | [3] | [4] | [6] | [7] | [8] | [9]

CCCC(C)=O
inactive: [1] | [2] | [3] | [4] | [5] | [6] | [7] | [8] | [9]

C1CCCCC1
inactive: [1] | [10] | [3] | [4] | [5] | [6] | [7] | [8] | [9]

CCCCOC(=O)CCCCCCCC(=O)OCCCC
inactive: [1] | [10] | [3] | [4] | [5] | [6] | [7] | [8]

CC(=O)OCCCc1ccccc1
inactive: [1] | [10] | [3] | [4] | [5] | [6] | [7] | [8]

Cc1ccc(S(N)(=O)=O)cc1
inactive: [1] | [10] | [3] | [4] | [5] | [6] | [7] | [8]

CCCCCCCCc1ccc(S(=O)(=O)O)cc1
active: [1] 175 µM | [3] 99.5 µM | [4] 155 µM | [6] 167 µM | [9] 99.5 µM
inactive: [2] | [5] | [7] | [8]

O=C1OC2(c3ccccc31)c1ccc(O)c(Br)c1Oc1c2ccc(O)c1Br
inactive: [1] | [10] | [3] | [4] | [5] | [6] | [7] | [8]

O=C(O)CCCCCCCCCCCC(=O)O
inactive: [1] | [10] | [3] | [4] | [5] | [6] | [7] | [8]

OCc1cccc(Oc2ccccc2)c1
inactive: [1] | [10] | [3] | [4] | [5] | [6] | [7] | [8]

CCCCCC(C=O)=Cc1ccccc1
active: [7] 173 µM
inactive: [1] | [2] | [3] | [5] | [6] | [8] | [9]

CCOC(=O)CCc1ccccc1
inactive: [1] | [10] | [3] | [4] | [5] | [6] | [7] | [8]

COC(C)(C)CCCC(C)CC=O (configuration not stated)
inactive: [1] | [2] | [3] | [4] | [5] | [6] | [7] | [9]

CCCCC(CC)(CO)CO
inactive: [1] | [10] | [3] | [4] | [5] | [6] | [7] | [8]

C[C@H]1C[C@@H](O)CC(C)(C)C1
inactive: [1] | [2] | [3] | [4] | [5] | [6] | [9]

C=Cc1ccc(C(C)(C)C)cc1
inactive: [1] | [10] | [3] | [4] | [5] | [6] | [7] | [8]

CC(C)(C)CC(C)(C)c1ccc(OCCOCC[N+](C)(C)Cc2ccccc2)cc1
inactive: [1] | [2] | [4] | [5] | [6] | [7]
active: [8] 8.35 µM

CC(C)CC(C)CC(O)CC(C)C (configuration not stated)
inactive: [1] | [10] | [3] | [4] | [5] | [6] | [7] | [8] | [9]

N#Cc1cscn1
inactive: [1] | [10] | [3] | [4] | [5] | [6] | [7] | [8]

CCc1ccc(O)c(OC)c1
inactive: [1] | [10] | [3] | [4] | [5] | [6] | [7]

CCOc1ccccc1O
inactive: [1] | [10] | [3] | [4] | [5] | [6] | [7] | [8] | [9]

Cc1cc(S(=O)(=O)O)ccc1N=Nc1c(O)ccc2ccccc12
inactive: [1] | [10] | [3] | [4] | [5] | [6] | [7] | [8]

OCCOCCN1CCN(C2=Nc3ccccc3Sc3ccccc32)CC1
active: [10] 152 µM
inactive: [1] | [3] | [4] | [5] | [6] | [7]

O=C1NC2NC(=O)NC2N1 (configuration not stated)
inactive: [1] | [10] | [3] | [4] | [5] | [6] | [7] | [8]

Cc1cc(CCC(=O)OCCOCCOCCOC(=O)CCc2cc(C)c(O)c(C(C)(C)C)c2)cc(C(C)(C)C)c1O
inactive: [1] | [2] | [3] | [4] | [5] | [6] | [7]
active: [8] 26.6 µM | [9] 17.7 µM

Oc1ccc2cc(SSc3ccc4cc(O)ccc4c3)ccc2c1
inactive: [1] | [3] | [4] | [6] | [9]
active: [10] 100 µM | [5] 30.6 µM | [7] 78.1 µM | [8] 34.8 µM

OCCc1ccccc1
inactive: [1] | [10] | [3] | [4] | [5] | [6] | [7] | [8]

C=C(CC(=O)O)C(=O)O
inactive: [1] | [2] | [3] | [4] | [6] | [7] | [8]

— PubChem BioAssay (EPA / NIEHS)
